ROS inducer = raises reactive oxygen species in U2OS cancer cells; ROS induction (% of piperlongumine), % at 10 µM; U2OS ROS induction, H2DCF-DA fluorescence; 46,000 compounds, 2% hits; in the data active = ROS induction above about 79%, passing the limit was not always enough; inconclusive = no clear call, values can overlap the other calls;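 also: 0% = DMSO vehicle median and 100% = reference compound median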
NOMO-1 viab = STK33 inhibitor candidate reducing NOMO-1 cell viability. NOMO-1 AML viability, CellTiter-Glo luminescence, 72 h. inhibition, % (no concentration beside the values). 37,000 compounds, 7.5% hits. AID 2330; in the data active = inhibition above about 80%; inconclusive = no clear call, values can overlap the other calls
Numbers without * were called inactive; ? = inconclusive; . = not tested or not shown. This excerpt belongs to a sample that is enriched for hits.

SMILES	ROS inducer	NOMO-1 viab
CCCNC(=O)c1[nH]c2ccccc2c1Sc1ccc(Cl)cc1	-12	.
CCC(C)C1NC(=O)C(CCC(=O)O)N(C)C(=O)C(C(C)C)N(C)C(=O)CNC(=O)C2CCCN2C(=O)C(Cc2ccccc2)NC(=O)C(C(C)CC)OC(=O)C(CCC(=O)O)N(C)C(=O)C(C(C)C)NC(=O)C2CCCCN2C1=O (stereo not drawn)	26	110*
C[C@H](CO)N1C[C@H](C)[C@H](CN(C)C(=O)Nc2ccc(F)cc2)Oc2c(NC(=O)CCCCCC(=O)Nc3ccccc3N)cccc2C1=O	-5	23
C[C@@H]1CN([C@@H](C)CO)C(=O)Cc2cc(NC(=O)Nc3ccc(C(F)(F)F)cc3)ccc2O[C@@H]1CN(C)Cc1ccc2c(c1)OCO2	2	122*
COc1ccc(C)cc1NC(=O)CS(=O)(=O)c1ccccc1	.	31
C=C1C(=O)O[C@@H]2C[C@@]3(C)CC(=O)C=C(C)C3C[C@H]12 (stereo partly drawn)	111*	120*
C[C@@H]1CN([C@H](C)CO)C(=O)c2cccc(NC(=O)CCCCCC(=O)Nc3ccccc3N)c2O[C@@H]1CN(C)Cc1ccc2c(c1)OCO2	-6	68
Cc1ccc(C(=O)CC2(O)C(=O)N(CC(N)=O)c3ccccc32)s1 (stereo not drawn)	-13	-1
COc1ccc(NC(=O)N(C)C[C@H]2Oc3c(NC(=O)c4cc(C)nn4C)cccc3C(=O)N([C@@H](C)CO)C[C@H]2C)cc1	7	48
C=C1C(=O)O[C@@H]2C3=C(C)CC[C@]34O[C@@H](C[C@@H]4C)[C@H]12	6	114*
Cc1ccc2oc(-c3ccc(C)c(NC(=O)COc4ccc(Br)cc4)c3)nc2c1	1	44
C[C@H](CO)N1C[C@H](C)[C@@H](CN(C)Cc2ccc(C(=O)Nc3ccccc3N)cc2)Oc2ccc(NC(=O)Nc3ccc(F)cc3)cc2C1=O	-7	31
COCCOC(=O)N1C(=O)[C@@]2(c3cc(C#CC4=CCCCC4)ccc31)[C@H](C(N)=O)[C@H]1C(=O)O[C@H](c3ccccc3)[C@H](c3ccccc3)N1[C@@H]2c1ccccc1OCCO	138*	.
COCCOC(=O)N1C(=O)[C@@]2(c3cc(C#CCCO)ccc31)[C@H](C(=O)NC[C@H](O)c1ccccc1)[C@H]1C(=O)O[C@H](c3ccccc3)[C@H](c3ccccc3)N1[C@@H]2c1ccccc1OCCO	23	.
CCCNC(=O)Cn1ncc2c3ccccc3n(C)c2c1=O	-11	.
O=C(CSc1ncnc2sc3c(c12)CCCCC3)NCc1ccco1	-8	131*
COc1ccc(OC)c(NC(=O)CSc2nnc(-c3ccc(F)cc3)n2C)c1	56	-2
COc1ccc(S(=O)(=O)N(C)C[C@H]2Oc3ccc(NC(=O)Nc4ccccc4)cc3CC(=O)N([C@H](C)CO)C[C@H]2C)cc1	18	7
C[C@@H]1CC(=O)c2c(ccc3c2C(=O)c2cccc(O)c2C3=O)C1	15	71
C[C@H](CO)N1C[C@H](C)[C@@H](CN(C)Cc2ccc(Oc3ccccc3)cc2)Oc2c(NS(=O)(=O)c3ccc(Cl)cc3)cccc2C1=O	112*	104*
COc1ccc(S(=O)(=O)Nc2ccc3c(c2)CC(=O)N([C@H](C)CO)C[C@@H](C)[C@@H](CN(C)C(=O)Nc2ccc(F)cc2)O3)cc1	-5	17
C[C@H]1CN([C@@H](C)CO)C(=O)c2cccc(NC(=O)CCCCCC(=O)Nc3ccccc3N)c2O[C@@H]1CN(C)Cc1ccncc1	2	13
C[C@@H]1CCCCO[C@H](CN(C)C)[C@@H](C)CN([C@H](C)CO)C(=O)c2cc(NC(=O)Nc3ccc(C(F)(F)F)cc3)ccc2O1	4	13
COc1ccc(S(=O)(=O)Nc2ccc3c(c2)CC(=O)N([C@@H](C)CO)C[C@H](C)[C@H](CN(C)Cc2ccc(C(F)(F)F)cc2)O3)cc1	26	108*
COc1ccc(S(=O)(=O)N(C)C[C@@H]2Oc3c(NC(=O)c4cnccn4)cccc3C(=O)N([C@H](C)CO)C[C@H]2C)cc1	-6	-13
SMILES	ROS inducer	NOMO-1 viab
COC(=O)c1ccccc1NC(=O)COc1ccc2ccccc2c1Br	4	84*
Cc1ccc2ccc(C(Nc3ccccn3)c3ccc(Cl)cc3)c(O)c2n1 (stereo not drawn)	1	132*
C[C@H](CO)N1C[C@H](C)[C@H](CN(C)C(=O)Nc2cccc3ccccc23)Oc2ncc(-c3ccc(F)cc3)cc2C1=O	3	.
Cc1noc(C)c1NC(=O)N(C)C[C@@H]1Oc2ccc(NC(=O)CCCCCC(=O)Nc3ccccc3N)cc2C(=O)N([C@@H](C)CO)C[C@H]1C	-1	9
COc1ccc(CN(C)C[C@@H]2Oc3ccc(NS(=O)(=O)c4ccc(F)cc4)cc3CC(=O)N([C@@H](C)CO)C[C@@H]2C)cc1	15	15
Nc1c2ccccc2nc2ccccc12	4	107*
C(=C\c1ccccc1)/CN1CCN(C(c2ccccc2)c2ccccc2)CC1	26	25
COc1ccc(NC(=O)Nc2ccc3c(c2)CC(=O)N([C@@H](C)CO)C[C@H](C)[C@H](CN(C)Cc2ccc(C(F)(F)F)cc2)O3)cc1	5	35
COC(=O)C1(Cc2ccc(O)cc2)OC(=O)C(OC)=C1c1ccc(O)cc1 (stereo not drawn)	-5	29
Cc1cccc(N(CC(=O)Nc2ccccc2-c2ccccc2)S(C)(=O)=O)c1C	-1	14
COc1ccc(S(=O)(=O)Nc2ccc3c(c2)C(=O)N([C@@H](C)CO)C[C@@H](C)[C@H](CN(C)Cc2ccc(C(=O)Nc4ccccc4N)cc2)O3)cc1	11	40
COC(=O)CCCCCCC(=O)N/N=C/c1ccc(OC)c(OC)c1	7	.
COc1ccc2c(c1)c(=O)oc1cc(OCC(=O)Nc3cc(C)cc(C)c3)ccc12	.	94*
Cc1ccc(NC(=S)C(C#N)C(N)=O)cc1Cl (stereo not drawn)	18	108*
C[C@@H]1O[C@@H](O[C@H]2[C@H](O[C@H]3[C@H](O[C@H]4CC[C@@]5(C)C(CC[C@]6(C)C5CC=C5[C@@H]7CC(C)(C)C[C@@H](O)[C@]7(C)CC[C@]56C)[C@@]4(C)CO)O[C@H](C(=O)O)[C@@H](O)[C@@H]3O)OC[C@H](O)[C@@H]2O)[C@H](O)[C@H](O)[C@H]1O (stereo partly drawn)	-4	18
Cc1cc(=O)[nH]c(SCC(=O)Nc2ccc(I)cc2)n1	.	-7
